Measured values reported in PubChem BioAssay (EPA / NIEHS).
Values joined by “and” are separate entries in the source; they are usually repeats but may differ in a detail not shown here. Identical values can stand only once. A structure can be active in one record and inactive in another. Active and inactive are the calls of the source. The calls were made as follows: active = hit-call score of the fitted dose curve at least 0.9, where 1 is the maximum; inactive = score below 0.9.

Key:
[1] = read-out: Macrophage colony-stimulating factor (MCSF), CSF1 (gene 1435); assay: BSK_hDFCGF_MCSF: BioMAP Diversity Plus: hDFCGF Assay for Macrophage colony-stimulating factor (MCSF) Biomarker Activity (AID 2283060); settings: primary human foreskin fibroblasts; actives raise or lower the signal
How it was run: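 M-CSF levels read by ELISA at 24 h post-dosing in human skin fibroblasts. Parallel cultures stained with SRB assessed cytotoxicity at the same time point; response fitted in both directions against the DMSO baseline.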

[2] = BSK_hDFCGF_SRB: Viability Assessment in the BioMAP Diversity Plus: hDFCGF Assay (AID 2283061); settings: primary human foreskin fibroblasts;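 also: cells exposed to compound for 24 h before the read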
How it was run: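 Viability was read as total protein: after 10% TCA fixation, wells were stained with 0.1% sulforhodamine B and read at 560 nm. Primary human foreskin fibroblasts were dosed for 24 h, with bidirectional fitting versus DMSO.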

[3] = read-out: TIMP metallopeptidase inhibitor 1 (TIMP1), TIMP1 (gene 7076); assay: BSK_hDFCGF_TIMP1: BioMAP Diversity Plus: hDFCGF Assay for TIMP metallopeptidase inhibitor 1 (TIMP1) Biomarker Activity (AID 2283062); settings: primary human foreskin fibroblasts; actives raise or lower the signal
How it was run: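 TIMP-1 measured by ELISA 24 h after chemical dosing of primary human skin fibroblasts, with gain or loss fitted relative to DMSO. Parallel SRB staining (560 nm) monitored overt cytotoxicity.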

[4] = read-out: Monokine induced gamma interferon (MIG), CXCL9 (gene 4283); assay: BSK_hDFCGF_MIG: BioMAP Diversity Plus: hDFCGF Assay for Monokine induced gamma interferon (MIG) Biomarker Activity (AID 2283063); settings: primary human foreskin fibroblasts; actives raise or lower the signal
How it was run: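 Human primary foreskin fibroblasts in the hDFCGF system, exposed to test chemical for 24 h; MIG measured by ELISA. Bidirectional curve fitting against DMSO negative control as activity baseline.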

[5] = read-out: Matrix Metallopeptidase 1 (MMP1), MMP1 (gene 4312); assay: BSK_hDFCGF_MMP1: BioMAP Diversity Plus: hDFCGF Assay for Matrix Metallopeptidase 1 (MMP1) Biomarker Activity (AID 2283064); settings: primary human foreskin fibroblasts; actives raise or lower the signal
How it was run: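 ELISA read-out of MMP1 from human foreskin fibroblasts (primary skin cells), 24 h post-dose. Gain or loss of signal was fitted bidirectionally versus DMSO negative control; cytotoxicity was checked by SRB in parallel cultures.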

[6] = read-out: Vascular cell adhesion molecule 1 (VCAM1), VCAM1 (gene 7412); assay: BSK_hDFCGF_VCAM1: BioMAP Diversity Plus: hDFCGF Assay for Vascular cell adhesion molecule 1 (VCAM1) Biomarker Activity (AID 2283065); settings: primary human foreskin fibroblasts; actives raise or lower the signal;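 as to AC50: VCAM-1 protein level quantified by ELISA after 24 h chemical exposure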
How it was run: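 ELISA readout of VCAM-1 on human dermal fibroblast primary cultures, 24 h after chemical exposure. Gain or loss of signal fitted in both directions against DMSO baseline.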

[7] = read-out: Plasminogen activator inhibitor-1 (PAI1), SERPINE1 (gene 5054); assay: BSK_hDFCGF_PAI1: BioMAP Diversity Plus: hDFCGF Assay for Plasminogen activator inhibitor-1 (PAI1) Biomarker Activity (AID 2283066); settings: primary human foreskin fibroblasts; actives raise or lower the signal
How it was run: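 PAI-1 levels in human dermal foreskin fibroblasts were quantified by ELISA 24 h after dosing, with gain or loss analysed against DMSO. Overt cytotoxicity was checked by sulforhodamine B total-protein staining in parallel cultures.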

[8] = read-out: Intercellular Adhesion Molecule 1 (ICAM1), ICAM1 (gene 3383); assay: BSK_KF3CT_ICAM1: BioMAP Diversity Plus: KF3CT Assay for Intercellular Adhesion Molecule 1 (ICAM1) Biomarker Activity (AID 2283067); settings: primary human keratinocytes with fibroblasts; actives raise or lower the signal
How it was run: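 Cell-surface ICAM-1 was measured by ELISA 24 h after dosing primary human skin keratinocytes co-cultured with fibroblasts. Parallel SRB staining tracked overt cytotoxicity. Gain or loss of signal was fitted relative to DMSO.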

[9] = BSK_KF3CT_SRB: Viability Assessment in the BioMAP Diversity Plus: KF3CT Assay (AID 2283069); settings: primary human keratinocytes with fibroblasts;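 also: read 24 h after compound addition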
How it was run: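 SRB read-out at 560 nm (0.1% stain, TCA-fixed cells) gauges overt cytotoxicity in a human skin keratinocyte–fibroblast co-culture 24 h post-dosing. Signal change was fitted bidirectionally relative to DMSO control.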

[10] = read-out: Interleukin-1 alpha (IL1a), IL1A (gene 3552); assay: BSK_KF3CT_IL1a: BioMAP Diversity Plus: KF3CT Assay for Interleukin-1 alpha (IL1a) Biomarker Activity (AID 2283070); settings: primary human keratinocytes with fibroblasts; actives raise or lower the signal
How it was run: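 Primary skin co-culture (keratinocytes, foreskin fibroblasts), 24 h exposure; ELISA for IL-1a; bidirectional curve fit vs DMSO.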

[11] = read-out: TIMP metallopeptidase inhibitor 2 (TIMP2), TIMP2 (gene 7077); assay: BSK_KF3CT_TIMP2: BioMAP Diversity Plus: KF3CT Assay for TIMP metallopeptidase inhibitor 2 (TIMP2) Biomarker Activity (AID 2283071); settings: primary human keratinocytes with fibroblasts; actives raise or lower the signal
How it was run: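 TIMP-2 measured by ELISA at 24 h in human keratinocyte/fibroblast primary co-cultures exposed to chemicals. Both increases and decreases were fitted against DMSO. Parallel cultures were stained with SRB for total protein as an overt-cytotoxicity check.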

[12] = read-out: C-C motif chemokine 2 (Homo sapiens) (UniProt P13500); assay: BSK_KF3CT_MCP1: BioMAP Diversity Plus: KF3CT Assay for Monocyte Chemoattractant Protein 1 (MCP1/CCL2) Biomarker Activity (AID 2283073); settings: primary human keratinocytes with fibroblasts; actives raise or lower the signal
How it was run: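 ELISA read-out of MCP-1, 24 h post-dose, in primary human skin keratinocytes co-cultured with fibroblasts. Parallel SRB staining monitors cytotoxicity; changes fitted both directions relative to DMSO.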

[13] = read-out: Matrix Metallopeptidase 9 (MMP9), MMP9 (gene 4318); assay: BSK_KF3CT_MMP9: BioMAP Diversity Plus: KF3CT Assay for Matrix Metallopeptidase 9 (MMP9) Biomarker Activity (AID 2283074); settings: primary human keratinocytes with fibroblasts; actives raise or lower the signal;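 as to AC50: MMP9 protein level quantified by ELISA in the co-culture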
How it was run: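 ELISA read-out of MMP-9 at 24 h post-dosing in a co-culture of human skin keratinocytes and foreskin fibroblasts. Gain or loss of signal was fitted in both directions against DMSO.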

[14] = read-out: urokinase plasminogen activator (uPA), PLAU (gene 5328); assay: BSK_KF3CT_uPA: BioMAP Diversity Plus: KF3CT Assay for urokinase plasminogen activator (uPA) Biomarker Activity (AID 2283075); settings: primary human keratinocytes with fibroblasts; actives raise or lower the signal
How it was run: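 Skin co-culture (keratinocytes + foreskin fibroblasts), human primary; 24 h post-dose; uPA by ELISA; gain/loss fit vs DMSO baseline.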

CD40, CD40 (gene 958) = assay: BSK_LPS_CD40: BioMAP Diversity Plus: LPS Assay for CD40 Biomarker Activity (AID 2283076); settings: primary human HUVEC with PBMC; actives raise or lower the signal
How it was run: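 In the LPS system of human endothelial cells with peripheral blood mononuclear cells, CD40 levels were read by ELISA 24 h post-treatment. Signal changes in either direction were fitted against the DMSO baseline, with parallel SRB protein staining.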

[15] = read-out: E-selectin (Homo sapiens) (UniProt P16581); assay: BSK_LPS_Eselectin: BioMAP Diversity Plus: LPS Assay for Eselectin Biomarker Activity (AID 2283077); settings: primary human HUVEC with PBMC; actives raise or lower the signal
How it was run: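 E-selectin ELISA on LPS-stimulated endothelial cell/PBMC co-cultures, read 24 h post-treatment; gains and losses fitted against DMSO. Parallel SRB staining (0.1% SRB after 10% TCA fixation, 560 nm) flags overt cytotoxicity.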

[16] = read-out: Interleukin-8 (IL8), CXCL8 (gene 3576); assay: BSK_LPS_IL8: BioMAP Diversity Plus: LPS Assay for Interleukin-8 (IL8) Biomarker Activity (AID 2283078); settings: primary human HUVEC with PBMC; actives raise or lower the signal
How it was run: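 ELISA read-out of IL-8 after 24 h chemical treatment of LPS-activated endothelial/PBMC human primary co-cultures. Changes either up or down relative to DMSO; overt cytotoxicity checked by sulforhodamine B staining in parallel wells.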

[17] = BSK_LPS_SRB: Viability Assessment in the BioMAP Diversity Plus: LPS Assay (AID 2283079); settings: primary human HUVEC with PBMC;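 also: total protein by sulforhodamine B absorbance as a cytotoxicity measure; measured one day after compound addition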
How it was run: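 SRB viability endpoint: cells fixed with 10% TCA, stained with 0.1% SRB, read at 560 nm, 24 h post-dose. HUVEC/PBMC co-culture; signal change in either direction scored relative to DMSO.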

[18] = read-out: Interferon-gamma inducible Protein 10 (IP10), CXCL10 (gene 3627); assay: BSK_KF3CT_IP10: BioMAP Diversity Plus: KF3CT Assay for Interferon-gamma inducible Protein 10 (IP10) Biomarker Activity (AID 2283068); settings: primary human keratinocytes with fibroblasts; actives raise or lower the signal
How it was run: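 Signal is secreted/surface IP-10 by ELISA in a human primary skin co-culture of keratinocytes and foreskin fibroblasts, taken 24 h post-dosing; DMSO served as negative control.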

[19] = read-out: Transforming growth factor beta 1 (TGFb1), TGFB1 (gene 7040); assay: BSK_KF3CT_TGFb1: BioMAP Diversity Plus: KF3CT Assay for Transforming growth factor beta 1 (TGFb1) Biomarker Activity (AID 2283072); settings: primary human keratinocytes with fibroblasts; actives raise or lower the signal
How it was run: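 ELISA quantifies TGF-b1 at 24 h post-dose in a primary human skin co-culture of keratinocytes and fibroblasts, with gain or loss judged against DMSO. Parallel SRB total-protein staining flags overt cytotoxicity.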

Measured: AC50

Chain of E-selectin (Homo sapiens) (P16581 whole entry, looked up): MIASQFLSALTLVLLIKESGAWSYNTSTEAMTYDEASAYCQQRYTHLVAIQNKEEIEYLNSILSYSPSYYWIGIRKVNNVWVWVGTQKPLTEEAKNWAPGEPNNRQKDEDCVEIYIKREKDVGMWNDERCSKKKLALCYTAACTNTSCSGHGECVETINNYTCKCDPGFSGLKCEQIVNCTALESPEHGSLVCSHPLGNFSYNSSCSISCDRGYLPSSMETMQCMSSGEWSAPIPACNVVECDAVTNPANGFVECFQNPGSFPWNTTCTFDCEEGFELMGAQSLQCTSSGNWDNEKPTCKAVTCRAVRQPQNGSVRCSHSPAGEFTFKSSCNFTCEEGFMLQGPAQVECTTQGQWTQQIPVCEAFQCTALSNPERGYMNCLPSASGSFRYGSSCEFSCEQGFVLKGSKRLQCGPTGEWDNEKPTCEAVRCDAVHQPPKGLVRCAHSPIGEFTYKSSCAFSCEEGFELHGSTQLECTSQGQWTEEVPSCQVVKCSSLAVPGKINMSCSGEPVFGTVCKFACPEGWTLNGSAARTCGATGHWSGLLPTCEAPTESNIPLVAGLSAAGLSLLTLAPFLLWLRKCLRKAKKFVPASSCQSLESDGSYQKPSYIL

FC(F)(F)C(F)(F)C(F)(F)C(F)(F)CCI
inactive: [1] | [2] | [3] | [4] | [5] | [6] | [7] | [8] | [9] | [10] | [11] | [12] | [13] | [14] | CD40, CD40 (gene 958) | [15] | [16] | [17]
active: [4] 49.3 µM

CCCCCCC(C)OC(=O)CCCCC(=O)OC(C)CCCCCC (stereo not drawn)
inactive: all assays above

FC(F)(F)C(F)(F)C(F)(F)CI
not listed: [16] | [19]
inactive: all other assays above

C=C(C)C(=O)OCCC(F)(F)C(F)(F)C(F)(F)C(F)(F)C(F)(C(F)(F)F)C(F)(F)F
not listed: [10] | [19]
inactive: all other assays above

O=C(O)C(F)(F)C(F)(F)C(F)(F)C(F)(F)C(F)(F)C(F)(F)C(F)(F)C(F)(F)Cl
inactive: [3] | CD40, CD40 (gene 958) | [15]
active: [1] 30 µM and 46.9 µM | [2] 47.7 µM and 49.2 µM | [3] 30 µM | [4] 21.4 µM and 34.1 µM | [5] 1.31 µM and 12.3 µM | [6] 46.8 µM and 30 µM | [7] 47.7 µM and 46.5 µM | [8] 32 µM and 25.1 µM | [18] 45 µM and 45.9 µM | [9] 41.7 µM and 49.7 µM | [11] 53.9 µM and 52.6 µM | [12] 49.4 µM and 55.1 µM | [13] 37.5 µM and 40.3 µM | [14] 47.8 µM and 47.2 µM | [15] 30 µM | [16] 5.95 µM and 40.1 µM | [17] 48.4 µM and 47.2 µM

C=CC(F)(F)C(F)(F)C(F)(F)C(F)(F)C(F)(F)C(F)(F)C(F)(F)C(F)(F)C=C
inactive: [1] | [2] | [3] | [4] | [5] | [6] | [7] | [8] | [9] | [11] | [12] | [13] | [14] | CD40, CD40 (gene 958) | [15] | [16] | [17]
active: [2] 3.33 µM
